From PubChem BioAssay
Coupling enz – counter-screen for Giardia aldolase inhibitors: coupling enzyme system. AID 2472. coupling enzyme system counterscreen, AmpLite Red fluorescence. activity change, negative = inhibition, % at 58.2 µM, hits read low. 290,000 tested, 0.67% active; in the data active = activity change below about -30%
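Final compound at 57.5 uM, incubated 10 min at RT with coupling enzyme reagent (glyceraldehyde-3-phosphate), then 20 min with substrate and AmpLite Red detection. Fluorescence read at 525/598 nm; tests interference with the coupling assay, not aldolase inhibition.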
GALK inhibitor – galactokinase (human) inhibition. P51570. Purified GALK, Kinase-Glo residual ATP luminescence. Potency, µM (titrated, usually from 57.5 µM), hits mostly inhibitors. 270,000 tested, 0.007% active. AID 1868
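The enzyme phosphorylates galactose (100 uM) using ATP (35 uM); inhibition is detected as higher residual ATP, quantified by bioluminescence after 1 h reaction at room temperature, pH 8.0.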
PI4K2A block – PI4K2A (human) kinase inhibition; AID 1346378; 420,000 tested, 0.13% active; activity change, negative = inhibition, % at 76.9 µM; purified PI4K2A, ADP-Glo luminescence, 1 h; active compounds read low; in the data active = activity change below about -50%; inconclusive = mostly about -30% to -49%
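In this quantitative HTS, ADP production by PI4K2A was quantified luminescently after 1 h at ambient temperature; 100 microM adenosine served as plate-quality control.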
TrxR1 substrate – is turned over as a substrate by rat TrxR1; AID 588456; O89049; 390,000 tested, 0.01% active; purified TrxR1 substrate turnover, NADPH consumption readout; Potency, µM (top dose mostly 114 µM); also: nearly all actives have a fitted effect of over 50% in size
Target sequence (O89049 whole entry, looked up): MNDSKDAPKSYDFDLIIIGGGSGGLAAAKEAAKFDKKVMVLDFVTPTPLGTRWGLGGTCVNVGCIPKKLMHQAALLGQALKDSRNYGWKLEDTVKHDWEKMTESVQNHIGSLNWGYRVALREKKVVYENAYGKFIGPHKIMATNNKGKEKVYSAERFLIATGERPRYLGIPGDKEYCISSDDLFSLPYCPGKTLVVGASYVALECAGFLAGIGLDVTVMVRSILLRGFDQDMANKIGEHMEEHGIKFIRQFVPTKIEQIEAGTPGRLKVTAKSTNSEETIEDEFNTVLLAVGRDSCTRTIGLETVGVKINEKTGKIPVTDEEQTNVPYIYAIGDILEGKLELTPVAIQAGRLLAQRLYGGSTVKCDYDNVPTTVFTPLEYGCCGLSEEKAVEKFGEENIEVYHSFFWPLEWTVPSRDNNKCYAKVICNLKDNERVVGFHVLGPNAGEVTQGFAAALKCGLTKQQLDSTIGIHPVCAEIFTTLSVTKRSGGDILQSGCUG
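Rat TrxR1, dispensed at 90 nM, was prereduced with 400 uM NADPH (final) for 5 min at ~22 deg C, then incubated with compound 15 min before 400 uM selenite. A first-read NADPH fluorescence drop versus no-compound background flagged substrates.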
TrxR1 inh – blocks rat thioredoxin reductase 1. Potency, µM (highest dose often 114 µM), most hits filed as inhibitors. 390,000 tested, 1% active. AID 588453. O89049. recombinant rTrxR1, NADPH fluorescence consumption, selenite substrate; also: nearly all actives have a fitted effect of over 65% in size
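Rat TrxR1 (90 nM in the dispensed reagent) was pre-reduced with 400 uM NADPH for 5 min at room temperature, then incubated with compound for 15 min. After 400 uM selenite was added, NADPH fluorescence (Ex 340/Em 450 nm) was followed for 8 min.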
Giardia kill – kills Giardia lamblia; Giardia lamblia trophozoite viability; activity change, % at 7.66 µM, hits read low; 340,000 tested, 0.15% active; in the data active = activity change below about -80%; inconclusive = between about -30% and that limit;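 also: parasites exposed to compound for two days anaerobically before the ATP read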
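Viability, read as ATP luminescence: trophozoites at 100 cells/well, compound added, 48 hrs anaerobic at 37 deg C, then 15-30 min room-temperature development before reading.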
Of the large screens only hits and unclear results are named; the others gave an inactive call. An excerpt weighted towards active compounds, which were near 1.5% of everything screened. Unless noted, calls follow the shape of the dose curve; as a rule, active = well fitted curve in the direction sought with a large enough effect; inconclusive = small, poorly fitted or top-dose-only effect, or another doubt; inactive = no such curve, though single readings can be large; an effect the other way counts as inactive or inconclusive.

CCOC(=O)C1=C(C)OC2(O)c3ccccc3C(=O)C12O (centres undefined)	GALK inhibitor inconclusive, PI4K2A block -52.4
CCCCC(O)/C=C(C)/C=C/C=C/C(=O)N1CCCC1=O (centres undefined)	none (no result: Coupling enz, GALK inhibitor, TrxR1 substrate, TrxR1 inh, Giardia kill)
CC(=O)N[C@H]1[C@H]([C@H](O)[C@H](O)CO)OC(C(=O)O)=C[C@@H]1N=C(N)N	none (no result: Coupling enz, GALK inhibitor, TrxR1 substrate, TrxR1 inh, Giardia kill)
O=C(CCCN1C(=O)/C(=C\c2cccs2)SC1=S)Nc1ccc(O)cc1C(=O)O	none (no result: Coupling enz)
NC(=O)C1CCN(C2=C(NS(=O)(=O)c3ccc(Cl)cc3)C(=O)c3ccccc3C2=O)CC1	Coupling enz -30, TrxR1 inh 20µM
CCCc1nnc(NC(=O)c2nc(S(=O)(=O)Cc3ccc(C)cc3)ncc2Cl)s1	TrxR1 inh 50µM (no result: Coupling enz)
CC(C)C[C@H](NC1(C(=O)NCCc2c[nH]c3ccccc23)CCC1)C(=O)NCCCc1ccccc1	none (no result: Coupling enz, GALK inhibitor, TrxR1 substrate, TrxR1 inh, Giardia kill)
O=C(c1ccc(-c2nc3ccccc3s2)s1)N1CCOCC1	PI4K2A block -66.5, Giardia kill -83.9
O=S1(=O)CCO[C@H]2CCCC[C@@H]2N1Cc1ccccc1F	none (no result: Coupling enz, GALK inhibitor, PI4K2A block, Giardia kill)
CCCC(=O)N1CCN(c2ccc(NC(=O)c3ccc([N+](=O)[O-])o3)cc2Cl)CC1	Giardia kill -81.8
O=C(N/N=C/C=C/c1ccco1)/C(=C/c1ccccc1)NC(=O)c1ccccc1	PI4K2A block inconclusive, TrxR1 inh 20µM
c1ccc2sc(-c3ccc4c(c3)OCO4)nc2c1	PI4K2A block -67.6
CCCC[n+]1ccn(C2=C([O-])c3ccccc3C(=O)/C2=N\S(=O)(=O)c2ccc(Cl)cc2)c1	Coupling enz -45.5
O=C(CCCN1C(=O)/C(=C\c2cccs2)SC1=S)Nc1ccc(C(=O)O)cc1	TrxR1 substrate 79.4µM
CC(/C=C/c1ccco1)=N\NC(=O)c1cccc(Cl)c1	TrxR1 inh inconclusive
Cc1ccc(C)c(NC(=S)N2CCN(c3ccccn3)CC2)c1	none
CSc1nsc(/C=C/Nc2ccc(O)cc2C)c1C#N	Coupling enz -32.9
Cc1ccc(NC(=O)c2ccc([N+](=O)[O-])o2)cc1S(=O)(=O)N1CCOCC1	TrxR1 inh inconclusive, Giardia kill -90.8
CN1CCN(C2=C(Cl)C(=O)N(c3ccc(Cl)c(Cl)c3)C2=O)CC1	TrxR1 inh 15.8µM
Nc1c(N=O)c(=O)[nH]c(=O)n1-c1ccccc1	none (no result: Coupling enz, GALK inhibitor)
O=C(Nc1ncc([N+](=O)[O-])s1)c1ccccc1Br	Giardia kill -92.6
O=C(Nc1ccc(N2CCOCC2)c(Cl)c1)c1ccc([N+](=O)[O-])o1	Giardia kill -89.5
C=C1C=C(C)n2ncc(C(=O)NCCCCCC)c2N1	none (no result: Coupling enz, GALK inhibitor, PI4K2A block, Giardia kill)
CSc1ncc(Cl)c(C(=O)Nc2nnc(SC)s2)n1	none
O=S(=O)(c1cccs1)N1CCN(c2ccccc2)CC1	none
CC(=O)Nc1ccc(S(=O)(=O)NC2=C(N3CCN(c4ccc(F)cc4)CC3)C(=O)c3ccccc3C2=O)cc1	Coupling enz -56
COc1ccc(N(C(=O)c2cccnc2)S(=O)(=O)c2cccc([N+](=O)[O-])c2)cc1	none
CN(C(=S)Nc1ccc(SC(F)F)cc1)c1ccc(O)cc1	Coupling enz -33.6, PI4K2A block inconclusive, TrxR1 inh inconclusive
COC(=O)[C@@H]1CCCN1S(=O)(=O)Cc1ccccc1	none (no result: Coupling enz, GALK inhibitor, PI4K2A block, Giardia kill)
CCN1CCN(C(=O)c2ccc(-c3nc4ccccc4s3)s2)CC1	none
CCOc1ccc2nc(NC(=O)c3cccnc3)sc2c1	none
CN(C(=S)Nc1cccnc1)c1ccc(O)cc1	Coupling enz -33.3
O=C1C(=Cc2ccc(F)cc2)CCc2ccccc21	PI4K2A block -72.8 (no result: Coupling enz, GALK inhibitor, TrxR1 substrate, TrxR1 inh, Giardia kill)
O=S(=O)(Nc1ccc(Cc2ccncc2)cc1)c1ccc(Cl)cc1	none
Cc1nc([N+](=O)[O-])cn1-c1ccc([N+](=O)[O-])cc1	none (no result: Coupling enz, GALK inhibitor, TrxR1 substrate, TrxR1 inh, Giardia kill)
CC(C)(N[C@@H](Cc1ccccc1)C(=O)NCCCc1ccccc1)C(=O)NCc1ccccc1	none (no result: Coupling enz, GALK inhibitor, TrxR1 substrate, TrxR1 inh, Giardia kill)
O=C(CCOCCOCCOCCOCCC(=O)Nc1c(I)cc(I)c(C(=O)O)c1I)Nc1c(I)cc(I)c(C(=O)O)c1I	none (no result: Coupling enz, GALK inhibitor, TrxR1 substrate, TrxR1 inh, Giardia kill)
O=C(COC(=O)c1ccccc1Oc1ccccc1)Nc1ccc(Br)cc1	none (no result: Coupling enz, GALK inhibitor, PI4K2A block, Giardia kill)
COCCN=c1scc(-c2ccco2)n1/N=C/c1ccc(O)c(O)c1O	Coupling enz -50.6, TrxR1 inh inconclusive
